Fh CTSL1 inh: cathepsin L1 inhibition, PFM18AAP counter-screen. inhibition, % at 5.96 µM. AID 1906. 0.49% of 300,000 active. recombinant F. hepatica cathepsin L1, Z-Leu-Arg-MCA fluorescence;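 active = inhibition above the mean of all tested compounds plus 3 SD, set per screening campaign, cut at about 17% in these data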;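 also: 0% = plate median of test compound wells and 100% = 1 µM Z-Phe-Ala-diazomethylketone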
PHOSPHO1 block: blocks human PHOSPHO1 phosphatase activity | Q8TCT1 | recombinant PHOSPHO1, absorbance phosphatase assay | inhibition, % at 13.3 µM | 1.1% of 290,000 active; in the data active = inhibition above about 60%
Rpn11 inh: Rpn11 (human) deubiquitinase inhibition; O00487; human 26S proteasome, Ub4-pepOG fluorescence polarization; 20S core pre-blocked with epoxomicin; inhibition, % at 20 µM; 0.59% of 360,000 active; AID 588493;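 active = inhibition at 20 µM, scaled to each plate's controls, above about 33%, limit read from the data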
Target sequence (O00487 whole entry, looked up): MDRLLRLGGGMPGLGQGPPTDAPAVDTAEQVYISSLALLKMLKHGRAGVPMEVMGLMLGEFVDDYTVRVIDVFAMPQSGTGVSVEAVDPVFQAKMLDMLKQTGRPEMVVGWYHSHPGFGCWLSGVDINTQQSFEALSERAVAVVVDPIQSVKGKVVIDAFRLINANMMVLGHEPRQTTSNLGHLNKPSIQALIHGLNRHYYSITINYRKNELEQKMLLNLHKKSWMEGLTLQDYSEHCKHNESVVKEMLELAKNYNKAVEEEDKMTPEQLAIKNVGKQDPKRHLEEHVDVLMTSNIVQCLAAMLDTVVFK
NRP1-CendR mod: modulators of CendR peptide binding to human neuropilin-1. O14786. FAM-RPARPAR peptide binding to NRP-1, fluorescence polarization. inhibition, % at 25 µM. 0.85% of 360,000 active;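 active = inhibition or corrected inhibition above about 18%, plus a signal ratio from 0.5 to 1.5, limit read from the data, passing the limit was not always enough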
TPT1 inhibitor: C. albicans TPT1 enzyme inhibition; recombinant caTPT1, FP RNA substrate dephosphorylation; inhibition, % at 5 µM; 0.81% of 300,000 active; AID 1962;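 active = inhibition above the mean of all tested compounds plus 3 SD, set per screening campaign, cut at about 24% in these data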;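 also: plate controls were DMSO alone for no effect and ferristatin control at 100 nM for full effect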
HNF4A DNA FP: change in binding of human HNF4 alpha to DNA. HNF4a-FITC DNA binding, fluorescence polarization, 1 h. activity change, % at 10 µM. 0.3% of 360,000 active. AID 1224865; in the data active = activity change above about 30%, passing the limit was not always enough
* marks the source's active call; other numbers are inactive results. In the library only some 3.3% were active in any assay of this set; here they are far more common.

What do the screens show for `O=c1c2c(nc3c(-c4cccc(Br)c4)c[nH]n13)CCCC2`?
Fh CTSL1 inh: 6; PHOSPHO1 block: 62*; Rpn11 inh: -4; NRP1-CendR mod: -13; TPT1 inhibitor: 1; HNF4A DNA FP: 1

How did C/C(=N\NC(=O)C1CC1)c1ccc(OC(F)F)cc1 do in these assays?
Fh CTSL1 inh: 3; PHOSPHO1 block: 35; Rpn11 inh: -2; NRP1-CendR mod: 0; TPT1 inhibitor: -1; HNF4A DNA FP: 3

Results for Cn1c(N)c(C(=O)Nc2ccccc2F)sc1=S ?
Fh CTSL1 inh: 2; PHOSPHO1 block: 28; Rpn11 inh: 2; NRP1-CendR mod: -4; TPT1 inhibitor: 4; HNF4A DNA FP: 0

Results for CCCC(CCC)C(=O)Nc1cccc(-c2cn3c(n2)SCC3)c1 ?
Fh CTSL1 inh: 2; PHOSPHO1 block: -87; Rpn11 inh: -9; NRP1-CendR mod: 6; TPT1 inhibitor: 1; HNF4A DNA FP: 38*

Results for O=C(COCc1cc(-c2ccc3c(c2)OCO3)on1)N1CCN(c2cccc(C(F)(F)F)c2)CC1 ?
Fh CTSL1 inh: -1; PHOSPHO1 block: 38; Rpn11 inh: 9; NRP1-CendR mod: 19*; TPT1 inhibitor: 0; HNF4A DNA FP: -1

What do the screens show for `CN1CCN(C(=O)c2ccc(COc3ccc(C(C)(C)C)cc3)o2)CC1`?
Fh CTSL1 inh: 0; PHOSPHO1 block: 23; Rpn11 inh: -6; NRP1-CendR mod: 23*; TPT1 inhibitor: 2; HNF4A DNA FP: 0

How did CCOCCCN1CN(Cc2ccco2)CNC1=S do in these assays?
Fh CTSL1 inh: -4; PHOSPHO1 block: -12; Rpn11 inh: 2; NRP1-CendR mod: -5; TPT1 inhibitor: 2; HNF4A DNA FP: -1

What do the screens show for `CN(Cc1ncc[nH]1)C(=O)CC1C(=O)NCCN1Cc1c(F)cccc1Cl` (centres undefined)?
Fh CTSL1 inh: -2; PHOSPHO1 block: -9; Rpn11 inh: 1; NRP1-CendR mod: 23*; TPT1 inhibitor: -2; HNF4A DNA FP: -5

Screens (PubChem BioAssay)
